Measured values taken from PubChem BioAssay.
Active and inactive are the calls of the source.

Key:
[1] = E. coli DRC41 culture turbidity changes, primary screen, E. coli filamentation inducer project, strain DRC41, OD650, 48 h (AID 1152);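 further: E. coli MC1000 strain DRC41 lacking acrAB efflux pump and sulA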; conditions: E. coli DRC41 (acrAB sulA), higher = more signal, called active from +8 up or from −8 down
[2] = small-molecule binders of probe aLefty1, primary screen, biochemical, small-molecule microarray, 635/667 nm fluorescence (AID 1153); conditions: higher = more signal;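 further: score merges spot fluorescence with signal-to-noise ratio from the scanned slide images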
[3] = PSAC antagonists in infected red cells, primary screen, cell-based, P. falciparum Indochina, OD700, 1 h (AID 1154); conditions: P. falciparum Indochina infected RBC osmotic lysis, higher = more signal, called active from +8 up or from −8 down
[4] = PSAC antagonists in infected red cells, primary screen, cell-based, P. falciparum Indochina, OD700, 2 h (AID 1155);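 further: lysis reports solute entry through the parasite surface anion channel PSAC; channel blockers reduce lysis of infected cells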; conditions: P. falciparum Indochina infected erythrocytes, osmotic lysis OD700; higher = more signal, called active from +8 up or from −8 down
[5] = osmotic lysis modulators in infected erythrocytes, primary screen, PSAC antagonist project, cell-based, P. falciparum Indochina, OD700, 3 h (AID 1156); conditions: higher = more signal, called active from +8 up or from −8 down
[6] = PSAC antagonists in infected red cells, primary screen, cell-based, P. falciparum Indochina, OD700, 18 h (AID 1157); conditions: P. falciparum Indochina infected erythrocytes, osmotic lysis OD700, 18 h; higher = more signal, called active from +8 up or from −8 down
[7] = modulators of S6 phosphorylation in cells, primary screen, cell-based, A549, cytoblot, luminescence, serum-stimulated (AID 1158); conditions: A549 phospho-S6 cytoblot, 5 h, higher = more signal;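 further: serum-stimulated A549 lung adenocarcinoma cells; signal is phosphorylated S6 detected by cytoblot immunostaining with HRP secondary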
[8] = target: NADPH oxidase 2 (Homo sapiens) (UniProt P04839); assay: NOX2-dependent H2O2 signal modulators, primary screen, NOX inhibitor project, cell-based, HEK293-NOX2, PMA-stimulated, Amplex Red fluorescence (AID 1159); conditions: 45 min, higher = more signal, called active from +8 up or from −8 down; further: test concentration not given here
Sequence of NADPH oxidase 2 (Homo sapiens) (P04839 whole entry, looked up): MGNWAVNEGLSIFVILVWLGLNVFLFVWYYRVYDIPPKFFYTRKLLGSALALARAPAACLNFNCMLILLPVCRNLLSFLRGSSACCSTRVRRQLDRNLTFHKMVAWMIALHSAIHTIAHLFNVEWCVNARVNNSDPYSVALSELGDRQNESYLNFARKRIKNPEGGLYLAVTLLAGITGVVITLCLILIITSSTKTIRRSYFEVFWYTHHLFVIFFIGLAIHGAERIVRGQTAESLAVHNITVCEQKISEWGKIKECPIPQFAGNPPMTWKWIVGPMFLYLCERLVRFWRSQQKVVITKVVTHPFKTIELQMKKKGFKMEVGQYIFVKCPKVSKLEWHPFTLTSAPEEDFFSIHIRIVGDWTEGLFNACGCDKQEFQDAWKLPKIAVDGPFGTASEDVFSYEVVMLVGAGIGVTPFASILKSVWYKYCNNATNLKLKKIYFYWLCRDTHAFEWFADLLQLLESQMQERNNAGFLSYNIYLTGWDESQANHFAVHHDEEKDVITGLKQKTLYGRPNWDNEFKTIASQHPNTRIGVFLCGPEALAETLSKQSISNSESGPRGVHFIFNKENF

[9] = target: NADPH oxidase 4 (Homo sapiens) (UniProt Q9NPH5); assay: NOX4-dependent H2O2 signal modulators, primary screen, NOX inhibitor project, cell-based, HEK293-NOX4, tetracycline-induced, Amplex Red fluorescence (AID 1160); conditions: 45 min, higher = more signal, called active from +8 up or from −8 down
Sequence of NADPH oxidase 4 (Homo sapiens) (Q9NPH5 whole entry, looked up): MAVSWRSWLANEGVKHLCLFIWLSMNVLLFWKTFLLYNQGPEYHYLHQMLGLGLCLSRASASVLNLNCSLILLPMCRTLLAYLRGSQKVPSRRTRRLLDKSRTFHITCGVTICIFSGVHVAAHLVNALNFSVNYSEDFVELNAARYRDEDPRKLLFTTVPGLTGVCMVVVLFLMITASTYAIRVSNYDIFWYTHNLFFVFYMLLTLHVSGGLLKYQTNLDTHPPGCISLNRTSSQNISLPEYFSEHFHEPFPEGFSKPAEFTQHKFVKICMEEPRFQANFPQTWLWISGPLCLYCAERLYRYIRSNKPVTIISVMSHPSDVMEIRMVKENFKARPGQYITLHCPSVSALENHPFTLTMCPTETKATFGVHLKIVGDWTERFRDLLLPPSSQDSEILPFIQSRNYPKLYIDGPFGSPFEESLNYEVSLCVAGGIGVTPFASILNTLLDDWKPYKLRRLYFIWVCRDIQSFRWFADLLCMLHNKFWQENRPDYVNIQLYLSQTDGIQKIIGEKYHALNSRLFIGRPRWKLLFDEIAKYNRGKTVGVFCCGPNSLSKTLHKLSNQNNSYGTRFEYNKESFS

[10] = target: NADPH oxidase 5 (Homo sapiens) (UniProt Q96PH1); assay: NOX5-dependent H2O2 signal modulators, primary screen, NOX inhibitor project, cell-based, HEK293-NOX5, Amplex Red fluorescence (AID 1161); conditions: HEK293-NOX5, ionomycin, 45 min, higher = more signal
Sequence of NADPH oxidase 5 (Homo sapiens) (Q96PH1 whole entry, looked up): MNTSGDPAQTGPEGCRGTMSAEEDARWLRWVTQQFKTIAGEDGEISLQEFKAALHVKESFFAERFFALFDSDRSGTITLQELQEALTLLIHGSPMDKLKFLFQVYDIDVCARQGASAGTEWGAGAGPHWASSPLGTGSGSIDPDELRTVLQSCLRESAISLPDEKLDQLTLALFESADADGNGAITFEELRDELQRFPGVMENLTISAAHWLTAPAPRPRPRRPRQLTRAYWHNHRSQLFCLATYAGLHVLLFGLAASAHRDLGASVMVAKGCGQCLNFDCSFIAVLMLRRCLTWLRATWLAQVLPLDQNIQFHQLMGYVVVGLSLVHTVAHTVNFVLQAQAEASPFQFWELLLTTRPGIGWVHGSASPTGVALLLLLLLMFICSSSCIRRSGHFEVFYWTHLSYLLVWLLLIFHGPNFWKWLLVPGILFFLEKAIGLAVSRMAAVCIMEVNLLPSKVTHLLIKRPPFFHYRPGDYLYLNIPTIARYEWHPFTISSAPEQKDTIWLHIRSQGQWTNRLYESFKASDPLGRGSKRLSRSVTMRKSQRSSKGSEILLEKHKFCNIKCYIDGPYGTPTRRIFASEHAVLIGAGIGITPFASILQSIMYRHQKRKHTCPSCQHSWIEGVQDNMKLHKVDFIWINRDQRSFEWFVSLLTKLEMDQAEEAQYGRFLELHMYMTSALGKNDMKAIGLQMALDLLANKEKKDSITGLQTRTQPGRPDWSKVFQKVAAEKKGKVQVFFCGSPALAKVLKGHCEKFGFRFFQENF

[11] = A549 cell viability effects, profiling panel, calcein-AM fluorescence, 48 h, basal (AID 1162); conditions: higher = more signal; further: test concentration not given here
[12] = adipocyte viability effects, profiling panel, cell-based, 3T3-L1 adipocytes, calcein-AM fluorescence, 48 h, basal (AID 1163); conditions: 3T3-L1 adipocytes viability, higher = more signal; further: test concentration not given here
[13] = HepG2 cell viability effects, profiling panel, calcein-AM fluorescence, 48 h, basal (AID 1164); conditions: higher = more signal; further: test concentration not given here
[14] = MM1S cell viability effects, profiling panel, calcein-AM fluorescence, 48 h, basal (AID 1165); conditions: higher = more signal;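 further: viability of MM1S multiple myeloma cells under basal unstimulated conditions; test concentration not given here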
[15] = basal RPMI8226 viability, no added stimulus, profiling panel, cell-based, calcein-AM fluorescence, 48 h, PK04 Diversity Set (AID 1166); conditions: RPMI8226 myeloma viability, higher = more signal;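 further: cells grown under basal conditions without added stimulus; test concentration not given here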
[16] = basal HepG2 mitochondrial membrane potential changes, profiling panel, cell-based, JC-1 fluorescence, 24 h, 100 nL compound (AID 1167); conditions: higher = more signal; further: test concentration not given here
[17] = basal 3T3-L1 adipocyte mitochondrial potential changes, profiling panel, cell-based, JC-1 fluorescence, 3T3-L1 adipocytes, 24 h, 100 nL compound (AID 1168); conditions: JC-1 mitochondrial fluorescence, higher = more signal, called active from +8 up or from −8 down; further: test concentration not given here
[18] = basal RPMI8226 mitochondrial membrane potential changes, profiling panel, cell-based, JC-1 fluorescence, 24 h, 100 nL compound (AID 1169); conditions: RPMI8226 myeloma, JC-1 mitochondrial potential fluorescence, higher = more signal; further: test concentration not given here
[19] = basal MM1S mitochondrial membrane potential changes, profiling panel, cell-based, JC-1 fluorescence, 24 h, 100 nL compound (AID 1170); conditions: higher = more signal; further: test concentration not given here
[20] = A549 lung cancer cell viability effects, profiling panel, resazurin fluorescence, 24 h, PK04 Diversity Set (AID 1171); conditions: higher = more signal, called active from +8 up or from −8 down; further: test concentration not given here

Structure (SMILES)	z-score [1]	composite z-score [2]	z-score [3]	z-score [4]	z-score [5]	z-score [6]	z-score [7]	z-score [8]	z-score [9]	z-score [10]	z-score [11]	z-score [12]	z-score [13]	z-score [14]	z-score [15]	z-score [16]	z-score [17]	z-score [18]	z-score [19]	z-score [20]
COC(=O)[C@@]1(Cc2ccc(F)cc2)[C@H]2c3cc(C(=O)N4CCCC4)n(CCSCCO)c3C[C@H]2CN1C(=O)c1ccccc1	-0.683 (inactive)	0.433	1.37 (inactive)	0.367 (inactive)	0.189 (inactive)	0.618 (inactive)	0.332	0.639 (inactive)	-0.179 (inactive)	-0.345	-0.354	0.75	0.706	-1.58	-0.118	1.3	-1.3 (inactive)	-0.00907	-0.303	-0.294 (inactive)
[N-]=[N+]=Nc1ccccc1C[C@@]1(C(=O)NCc2ccccc2)N=C(c2ccc(OCCCO)cc2)O[C@@H]1c1ccccc1	0.0295 (inactive)	1.43	27.6 (active)	17.3 (active)	1.4 (inactive)	2.09 (inactive)	0.308	-1.67 (inactive)	-0.0758 (inactive)	-1.1	-1.36	0.902	-1.78	-2.51	-3.76	1.45	-0.739 (inactive)	-1.3	-0.738	0.808 (inactive)
CS(=O)(=O)CCOC(=O)C1=CC(CCCO)=CC(C2CC2)N(Cc2sc3ccccc3c2Cl)C=C1C(=O)OCCS(C)(=O)=O (stereo not given)	-0.406 (inactive)	0.52	12.8 (active)	2.13 (inactive)	0.978 (inactive)	1.41 (inactive)	0.248	-0.739 (inactive)	-0.315 (inactive)	-1.11	-0.768	0.968	-0.344	-3.24	-3.05	1.67	0.182 (inactive)	-0.843	-1.27	0.459 (inactive)
[N-]=[N+]=NCc1ccccc1[C@H]1OC(c2ccc(OCCCO)cc2)=N[C@@]1(CCS(=O)(=O)c1ccccc1)C(=O)O	-0.123 (inactive)	0.328	20.5 (active)	6 (inactive)	0.471 (inactive)	1.06 (inactive)	-0.497	1.09 (inactive)	1.09 (inactive)	2.1	0.0952	0.0313	0.35	0.263	-0.829	-1.24	-1.02 (inactive)	-0.278	-0.479	0.355 (inactive)
CCOC(=O)C[C@H]1[C@H](OC(=O)c2ccc(-c3ccccc3)cc2)[C@@H](NC(=O)C2CCCCC2)c2cc(OCCCO)ccc2N1C(=O)Cc1ccc(OC)cc1	-0.815 (inactive)	0.0315	2.23 (inactive)	0.166 (inactive)	-0.816 (inactive)	0.0141 (inactive)	0.571	-0.289 (inactive)	1.21 (inactive)	0.732	-0.869	0.0396	-0.216	-0.581	-0.938	0.801	-0.199 (inactive)	0.823	0.488	-0.0129 (inactive)
COCCCNC(=O)[C@@]1(Cc2ccccc2I)c2ccccc2C(=O)N(Cc2ccccc2OC)[C@H]1c1ccc(CO)cc1	0.567 (inactive)	-0.164	10.1 (active)	1.27 (inactive)	1.73 (inactive)	0.576 (inactive)	-0.0483	-1.68 (inactive)	0.642 (inactive)	-1.19	0.0588	-0.188	-0.387	-0.686	-1.58	1.44	-0.217 (inactive)	-0.533	-0.151	-0.113 (inactive)
CCCCN1CC=CC23O[C@@H]4C=CCCOC(=O)C4[C@H]2C(=O)N(CCO)[C@@H]3C1=O (stereo not given in full)	0.634 (inactive)	-0.239	0.506 (inactive)	0.303 (inactive)	1.21 (inactive)	0.211 (inactive)	-0.357	1.09 (inactive)	0.519 (inactive)	0.432	-0.725	0.0904	-2.09	0.303	-0.105	-0.508	0.0409 (inactive)	0.0612	0.37	-0.288 (inactive)
CN(C)C(=O)[C@]1(CCS(=O)(=O)c2ccccc2)N=C(c2ccc(OCCCO)cc2)O[C@@H]1c1ccccc1CN=[N+]=[N-]	0.0558 (inactive)	0.342	25.5 (active)	14.6 (active)	1.47 (inactive)	1.57 (inactive)	0.131	-0.163 (inactive)	2.09 (inactive)	-0.658	-0.306	-0.0349	0.589	-1.29	0.382	-0.12	-0.197 (inactive)	0.0522	-0.776	1.09 (inactive)
O=C1C2C=CC(C(O)c3ccccn3)N(Nc3ccc([N+](=O)[O-])cc3)C2C(=O)N1c1ccccc1 (stereo not given)	-1.5 (inactive)	0.0768	4.59 (inactive)	1.04 (inactive)	0.809 (inactive)	0.509 (inactive)	-0.967	-0.261 (inactive)	-1.7 (inactive)	-1.62	-0.264	-0.723	0.19	-0.416	-0.737	-1.47	-1.83 (inactive)	-0.187	-1.13	-0.0475 (inactive)
CC1CC/C=C\[C@H]2OC34C=CCN(CCN5CCOCC5)C(=O)[C@H]3N(C(CO)C(C)C)C(=O)[C@@H]4C2C(=O)O1 (stereo not given in full)	-0.481 (inactive)	-0.247	1.94 (inactive)	-0.184 (inactive)	0.927 (inactive)	0.233 (inactive)	-0.69	1.13 (inactive)	-0.728 (inactive)	1.91	0.0685	-1.26	0.545	-0.515	0.0582	-0.989	-0.161 (inactive)	0.19	-0.308	-0.37 (inactive)
CC(C)C[C@@H]1NC(=O)[C@@H]2C[C@H](C(=O)NCCCCCCNC(=O)CS)[C@H](c3ccc(O)cc3)N2C1=O	0.81 (inactive)	0.197	4.25 (inactive)	-0.506 (inactive)	0.75 (inactive)	-1.54 (inactive)	0.0377	0.569 (inactive)	0.943 (inactive)	-0.706	0.191	0.963	-0.892	-0.523	0.037	-1.69	-0.226 (inactive)	-0.684	-0.391	-0.399 (inactive)
CC[C@@H]1C=C(C(=O)O)[C@H](c2cccc(Cl)c2)N1S(=O)(=O)c1ccc(C)cc1	-1.23 (inactive)	0.0043	0.522 (inactive)	0.229 (inactive)	-0.0699 (inactive)	0.29 (inactive)	-0.861	0.416 (inactive)	0.185 (inactive)	0.272	-0.0107	-0.762	0.223	0.126	0.0221	-0.743	-0.41 (inactive)	-0.623	-0.343	-0.628 (inactive)
N#Cc1ccc(NN2C(C(O)c3ccc(B(O)O)cc3)C=CC3CN(c4ccccc4)C(=O)C32)cc1 (stereo not given)	1.18 (inactive)	0.521	24.4 (active)	10.6 (active)	3.76 (inactive)	2.54 (inactive)	-0.882	-2.63 (inactive)	-6.25 (inactive)	-4.31	0.222	-0.463	-0.35	-0.104	-1.29	-2.14	-0.643 (inactive)	-0.0762	-0.696	0.238 (inactive)
O=C1NC(=O)C2C1C=CC(C(O)C1CCCCC1)N2Nc1ccccn1 (stereo not given)	-1.72 (inactive)	-0.0779	0.188 (inactive)	0.567 (inactive)	-0.489 (inactive)	0.433 (inactive)	-0.621	-1.2 (inactive)	-3.29 (inactive)	-2.69	-1.05	-0.608	-0.484	-0.0776	-0.76	-1.45	-0.894 (inactive)	-0.573	-0.9	-0.606 (inactive)
C=C[C@@H](CO)NS(=O)(=O)c1ccc(Br)cc1	3.75 (inactive)	-0.239	-0.398 (inactive)	-0.68 (inactive)	-1.12 (inactive)	-1.81 (inactive)	1.36	0.908 (inactive)	1.05 (inactive)	1.44	2.03	0.935	2.23	0.855	1.05	0.631	0.369 (inactive)	0.133	0.993	2.35 (inactive)
C=C(CCCC)/C(=C/C[C@@H](OC(C)=O)c1ccc(OCCO)cc1)c1cc(C(=O)OC)ccc1OC	-0.195 (inactive)	-0.0518	23.7 (active)	6.34 (inactive)	1.86 (inactive)	1.19 (inactive)	-0.265	-0.958 (inactive)	-1.43 (inactive)	-1.98	-0.144	-0.703	0.447	-3.33	-3.24	0.621	-1.5 (inactive)	-0.826	-1.3	0.293 (inactive)
CCOC(=O)C[C@H]1[C@H](OC(=O)c2cc3ccccc3oc2=O)[C@@H](NC(=O)c2ccc(-c3ccccc3)cc2)c2cc(OCCCO)ccc2N1C(=O)Cc1ccc(OC)cc1	-0.601 (inactive)	-0.0162	20.3 (active)	5.12 (inactive)	0.557 (inactive)	1.04 (inactive)	-0.192	1.38 (inactive)	1.08 (inactive)	1.23	-0.382	1	0.0719	0.17	-0.84	-0.0623	-1.08 (inactive)	-0.97	-0.0508	0.0573 (inactive)
C#CCN(C(=O)OC(C)(C)C)[C@H](CO)c1ccccc1	-1.15 (inactive)	-0.0536	1.57 (inactive)	-0.0352 (inactive)	-0.195 (inactive)	0.133 (inactive)	0.137	0.441 (inactive)	0.469 (inactive)	0.745	-0.413	-0.24	-1.51	-0.404	-0.404	-1.16	0.0135 (inactive)	0.136	-0.125	0.659 (inactive)
